This is an account of results in the supplement of paper PMC10681739.

Experiment [1] has as its target T1, ETS1 (UniProt P14921).
T1 sequence: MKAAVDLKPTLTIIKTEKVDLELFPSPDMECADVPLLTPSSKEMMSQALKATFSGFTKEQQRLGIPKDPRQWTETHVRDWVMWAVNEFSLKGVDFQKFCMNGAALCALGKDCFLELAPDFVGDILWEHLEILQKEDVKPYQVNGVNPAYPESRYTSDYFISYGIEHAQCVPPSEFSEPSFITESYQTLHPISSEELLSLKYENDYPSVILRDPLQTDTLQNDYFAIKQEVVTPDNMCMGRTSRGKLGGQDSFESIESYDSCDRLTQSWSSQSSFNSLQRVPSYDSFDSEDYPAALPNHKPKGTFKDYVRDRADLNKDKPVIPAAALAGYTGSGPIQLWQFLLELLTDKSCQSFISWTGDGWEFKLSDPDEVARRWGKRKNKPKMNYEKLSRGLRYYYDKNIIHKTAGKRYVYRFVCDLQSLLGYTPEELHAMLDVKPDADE
Kind of experiment: ETS1 binding intensity (PBM fluorescence), ETS1 alone (arbitrary fluorescence units); higher = stronger binding. The conditions noted are these: ETS1 concentration 1 nM; RUNX1 concentration 0 nM.

The target in experiment [2] is T1, ETS1. In words: ETS1 binding intensity (PBM fluorescence) in presence of RUNX1, normalised to ETS1-only experiment (arbitrary fluorescence units); higher = stronger binding. The conditions noted are these: ETS1 concentration 1 nM; RUNX1 concentration 25 nM.

As to CTAGGGAGAGGATGTGAGTTTGTCTGTGGGGGTGGT, the results for the ETS1 binding intensity in experiment [1] and in experiment [2] were 796 and 828, respectively.
The corresponding values for CAGCCCTAGCGAGTTTCCTGCGGGGAAGGGCATTCC are 537 and 480.
In the same order, the values of CTATATCACATCCTTTCTCTGACCGCGCTGACTTCG are 452 and 481.
CTAGTTTCCTGTGGCTGCTATGACAAATGACCACAG: the results for the ETS1 binding intensity in experiment [1] and in experiment [2] were 403 and 474, respectively.
The corresponding values for TCAGTGCACTCGGATGTTGGCCGCAGTTGGGGTTAT are 453 and 422.
The corresponding values for CGAGCTCGCAAGAGGAAACCGCGGCGCGGAGGCAGC are 681 and 1130.
The corresponding values for TGCCTCTTCCTGTGGCTGGGCTGTATCTGACCACAC are 503 and 462.
Take CCCCTTCATCCGCCTCTCTCTCACCGCGCCGCTCCC: the ETS1 binding intensity in experiment [1] came out at 449; in experiment [2], 330.
The corresponding values for TCAGGGTCAGCAGGAGGAAACCACGCACTACATGCT are 437 and 451.
The corresponding values for GAAACTTCTCAAGGAAATAGCTGTGGTAAACAATAC are 725 and 1730.
The corresponding values for CGGCGCTCGCGGAAGTGCCGCGGTGCCTGCTCTGCA are 796 and 759.
As to GCACAGGAAAAGCTGCTTTCCGCGTGGTAAATTCAA, the ETS1 binding intensity in experiment [1] amounted to 484; in experiment [2] it was 446.
In the same order, the values of TTCTTAGCAGAGGAAGCTGTTTGCGGGGAAAAAGGG are 1120 and 2200.
In the case of GTCCTCCAGGAAGCCCGCGCTAACCACCGTGCCTTT, the results for the ETS1 binding intensity in experiment [1] and in experiment [2] were 420 and 688, respectively.
With AAGTCAGAGTTTACTTCCGAACCCACAGTGCCAAGC, the figures for the ETS1 binding intensity in experiment [1] and in experiment [2] were 423 and 486, respectively.
In the same order, the values of GTCTTCACATGTAGGGGAAGTGGGTTAGCGTAGGAG are 951 and 1260.
The corresponding values for TGTGCTTTGTAGTGAGGATGTGGGTGCCTGCCTCAC are 797 and 1010.
On to GGAGGAAGGCAGGAAAGAAAGAGGTGGTTTCGGCAC, for which the ETS1 binding intensity in experiment [1] is 605; in experiment [2] it was 762.
The corresponding values for TTCTCTGATTTTCCTTCCGCTCCCACAGCCTCTCCC are 697 and 612.
GGCCGGGGACGGAAGGCGGGCCCGCAGCAGATCCTG: the ETS1 binding intensity in experiment [1] was determined as 475; in experiment [2], 362.
In the same order, the values of AGCCGGAGGCGGAAGGAGCAGCGCTACCGCAGCGTC are 639 and 1130.
In the same order, the values of ACCACCCCCCGTTTCCTCCGAAGTGGTTGGTGCCTT are 590 and 494.
For the sequence GGTTGCCCCCTTCCTCTCTGTGGCACACACAGACCT, the ETS1 binding intensity in experiment [1] was 474; in experiment [2] it was 345.
Consider AGGCAGGGAAGTGGCGCAGAGGAGACCACAGGACAC, for which the figures for the ETS1 binding intensity in experiment [1] and in experiment [2] were 563 and 803, respectively.
The corresponding values for GAGATAGTCTGGAGGGGAAGTGGTTATAAGTGATAA are 797 and 1290.
In the same order, the values of GGGAGGGCGGAAGGCGGCTCTGCGGCAGCAAGCCCC are 476 and 341.
For TGACGGCCAGGAAGCCTGAAGCCGCAGGGGCCGCCG, the ETS1 binding intensity in experiment [1] worked out at 345; in experiment [2], 595.
The corresponding values for GTGTTCAGACGGAAGCGTTATTCAGTGGTCAGAGCA are 741 and 1070.
The corresponding values for CTACATGTTTCACAGGAAGGTGGTCACCAGGAGGCA are 782 and 821.
Regarding AGGGAGACCGGGCCGGATTGCGGGGAGTGAGCAGGT, the ETS1 binding intensity is 543 in experiment [1] and 360 in experiment [2].
The corresponding values for CGGGGCATGCCGGACGCTGTGGTCCTGAAGGCCTGG are 536 and 423.
In the same order, the values of GCGCACGCGCGTTGTTTCCGCGGTAGTCAGGGCAGT are 477 and 364.
On to ACTCCGCCCCTTCCGCCTGGCGGTTCCACTTCTCGG, for which the ETS1 binding intensity turned out to be 480 in experiment [1] and 456 in experiment [2].
In the same order, the values of GGCCGGAAAGGGTCTTGAGAGGAGGTGGTTGCCTTA are 633 and 519.
As to AACCAAGAGGATTTCCTGCCCACACACTCAGCGTCT, the ETS1 binding intensity in experiment [1] was found to be 870; in experiment [2], 751.
The corresponding values for TTGGAGACACACAAAGGATGTGGGCTGTGCGTGTGT are 1380 and 1780.
In the same order, the values of TCGGTGAAGGACGGAAGATGATAGCCACATTTCTTC are 512 and 485.
Turning to TTGCGTCACGTCCGGCCTGCGAGTTACCGCCCACTC, the values for the ETS1 binding intensity in experiment [1] and in experiment [2] were 690 and 603, respectively.
In the same order, the values of GCACCATCTCCCGACTTCCGCGGTGTCCCAGGTCCT are 559 and 434.
In the case of AGCTCCAGGAAGAGGGCCTGAAAACCAAACGGGGGA, the figures for the ETS1 binding intensity in experiment [1] and in experiment [2] were 408 and 474, respectively.
In the case of TGCCGTTTCCGGGTCACCCAGGCAGCTTGTGGCGGC, the figures for the ETS1 binding intensity in experiment [1] and in experiment [2] were 528 and 478, respectively.
In the same order, the values of AGCACCCCACATCCTGCACCCCACAACCCAGATCCC are 510 and 546.
In the same order, the values of GGTCACATCCTTTCCCTTCTGTGTCTCAGCCGCAGT are 421 and 449.
In the same order, the values of AAGCAGAGCTCAGGATGTGGTGCCGTGCGAGGGCGG are 697 and 847.
Take GGGCCCCCGGAAAGAGCTTTGACCGCTCGAGCCTGC: the figures for the ETS1 binding intensity in experiment [1] and in experiment [2] were 456 and 489, respectively.
For the sequence TAAACGTCAGCTTCCTTTGTGGCTTACCCTCCCGCC, the ETS1 binding intensity in experiment [1] is 495; in experiment [2], 582.
Turning to TGCTTAGAACACGGAAACACTGAGGTTTTACTTTGA, the values for the ETS1 binding intensity in experiment [1] and in experiment [2] were 482 and 560, respectively.
Consider TATCACGTTTCCTGCTGCTGCACCGCGACCTCAGCT, for which the values for the ETS1 binding intensity in experiment [1] and in experiment [2] were 513 and 492, respectively.
The corresponding values for TGGGCACGGGAGGAAGAGGCTGGGTGGTAAACAGGA are 467 and 494.
Take TTTCTTCCTGTTTGCATCACCCCAAACCCACTATCA: the figures for the ETS1 binding intensity in experiment [1] and in experiment [2] were 514 and 469, respectively.
Turning to TAGTCCGCTACAGGAAGGTGGTCATCCTCGGATACC, the results for the ETS1 binding intensity in experiment [1] and in experiment [2] were 1110 and 1170, respectively.
As to CCTCCCGGCTTCCGTTCCTTGACCACCTCCTTCTCG, the values for the ETS1 binding intensity in experiment [1] and in experiment [2] were 560 and 501, respectively.
In the same order, the values of TGGGGGCGGAAGCCTAAACCCCTCCCGCAGCCAGTC are 625 and 627.
The corresponding values for AGAATTACCAGGAAGCCGAGCGCTGCGGGCTAGCGG are 518 and 631.
